Reference: PubChem BioAssay (NCATS)
Where “and” joins values, the source holds several entries; their conditions need not be identical. Equal entries are not always repeated. Inconclusive results are not listed. Calls of active or inactive are those of the source. Calls come from the whole dose curve; as a rule, active = well fitted curve in the direction sought with a large enough effect; inconclusive = small, poorly fitted or top-dose-only effect, or another doubt; inactive = no such curve, though single readings can be large; an effect the other way counts as inactive or inconclusive.

What was measured:
[1] = qHTS of pediatric cancer cell lines to identify multiple opportunities for drug repurposing: Primary screen for NB1643 cells (AID 1347099); note: nearly all actives have a fitted effect of over 50% in size; note: potency is the fitted concentration of half-maximal effect
Outline: (§1)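 CRCs from 8- or 11-point titrations (lowest final 0.59 nM NPC, 0.78 nM MIPE). Cell viability: CellTiter-Glo after 48 h incubation, 15 min room-temperature development, luminescence imaging.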

[2] = qHTS of pediatric cancer cell lines to identify multiple opportunities for drug repurposing: Primary screen for LAN-5 cells (AID 1347100); note: potency is the fitted concentration of half-maximal effect
Outline: (§2)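 Cells (500-1,000/well) rested 5 h, then received compounds for 48 h; metabolically active cells were measured by CellTiter-Glo luminescence. Final concentrations spanned up to 46 µM (MIPE, 11-point) or 0.59 nM-46 µM (NPC, 8-point) in primary screens, 11-point in follow-ups.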

[3] = qHTS of pediatric cancer cell lines to identify multiple opportunities for drug repurposing: Primary screen for BT-12 cells (AID 1347101); note: nearly all actives have a fitted effect of over 25% in size; note: potency is the fitted concentration of half-maximal effect
Outline: as §2

[4] = qHTS of pediatric cancer cell lines to identify multiple opportunities for drug repurposing: Primary screen for Rh18 cells (AID 1347102); note: nearly all actives have a fitted effect of over 65% in size; note: potency is the fitted concentration of half-maximal effect
Outline: as §2

[5] = qHTS of pediatric cancer cell lines to identify multiple opportunities for drug repurposing: Primary screen for MG 63 (6-TG R) cells (AID 1347105); note: nearly all actives have a fitted effect of over 50% in size; note: potency is the fitted concentration of half-maximal effect
Outline: as §1

[6] = qHTS of pediatric cancer cell lines to identify multiple opportunities for drug repurposing: Primary screen for control Hh wild type fibroblast cells (AID 1347106); note: nearly all actives have a fitted effect of over 55% in size; note: potency is the fitted concentration of half-maximal effect
Outline: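 Viability after 48 h compound treatment at 37C, 500-1,000 cells/well, read as ATP luminescence with CellTiter-Glo. Primary screens used 11-point (MIPE, 0.78 nM-46 µM) or 8-point (NPC, 0.59 nM-46 µM) final concentrations; follow-up screens used 11-point dilutions.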

[7] = qHTS of pediatric cancer cell lines to identify multiple opportunities for drug repurposing: Primary screen for Rh30 cells (AID 1347107); note: series mostly up to about 46 µM; nearly all actives have a fitted effect of over 75% in size
Outline: as §2

[8] = qHTS of pediatric cancer cell lines to identify multiple opportunities for drug repurposing: Primary screen for RD cells (AID 1347104); note: nearly all actives have a fitted effect of over 55% in size; note: potency is the fitted concentration of half-maximal effect
Outline: as §1

[9] = qHTS of pediatric cancer cell lines to identify multiple opportunities for drug repurposing: Primary screen for Rh41 cells (AID 1347108); note: nearly all actives have a fitted effect of over 70% in size; note: potency is the fitted concentration of half-maximal effect
Outline: as §1

[10] = qHTS of pediatric cancer cell lines to identify multiple opportunities for drug repurposing: Primary screen for OHS-50 cells (AID 1347103); note: nearly all actives have a fitted effect of over 40% in size; note: potency is the fitted concentration of half-maximal effect
Outline: as §2

[11] = qHTS of pediatric cancer cell lines to identify multiple opportunities for drug repurposing: Confirmatory screen for NB1643 cells (AID 1347109); note: potency is the fitted concentration of half-maximal effect; nearly all actives have a fitted effect of over 45% in size
Outline: as §2

[12] = qHTS of pediatric cancer cell lines to identify multiple opportunities for drug repurposing: Confirmatory screen for A673 cells (AID 1347110);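 note: potency is the fitted concentration of half-maximal effect; cells exposed to compound for 48 h before the viability read; nearly all actives have a fitted effect of over 65% in size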
Outline: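 A673 cells seeded at 500-1,000 cells/well, rested 5 h, then dosed; primary MIPE 11-point (0.78 nM to 46 µM), NPC (0.59 nM to 46 µM); confirmatory 11-point. CellTiter-Glo luminescence after 48 h.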

[13] = qHTS of pediatric cancer cell lines to identify multiple opportunities for drug repurposing: Confirmatory screen for SK-N-MC cells (AID 1347111);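 note: potency is the fitted concentration of half-maximal effect; cells exposed to compound for 48 h before the readout; nearly all actives have a fitted effect of over 70% in size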
Outline: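 Seed 500-1,000 cells/well; rest 5 h at 37 degrees C. Pin-transfer compounds, 11-point titration. Incubate 48 h. Add CellTiter-Glo, 15 min RT, read luminescence.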

[14] = qHTS of pediatric cancer cell lines to identify multiple opportunities for drug repurposing: Confirmatory screen for BT-12 cells (AID 1347112); note: potency is the fitted concentration of half-maximal effect; nearly all actives have a fitted effect of over 55% in size
Outline: as §2

[15] = qHTS of pediatric cancer cell lines to identify multiple opportunities for drug repurposing: Confirmatory screen for LAN-5 cells (AID 1347113); note: potency is the fitted concentration of half-maximal effect; nearly all actives have a fitted effect of over 65% in size
Outline: as §2

[16] = qHTS of pediatric cancer cell lines to identify multiple opportunities for drug repurposing: Confirmatory screen for DAOY cells (AID 1347114); note: nearly all actives have a fitted effect of over 65% in size; note: potency is the fitted concentration of half-maximal effect
Outline: (§3)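 Viability measured as metabolically active cells via CellTiter-Glo luminescence following 48 hours of compound exposure, 11-point dilutions in confirmatory testing. 500-1,000 cells/well plated 5 hours before dosing; controls were DMSO and 2.3 µM bortezomib.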

[17] = qHTS of pediatric cancer cell lines to identify multiple opportunities for drug repurposing: Confirmatory screen for SJ-GBM2 cells (AID 1347116); note: potency is the fitted concentration of half-maximal effect; nearly all actives have a fitted effect of over 60% in size
Outline: as §3

[18] = qHTS of pediatric cancer cell lines to identify multiple opportunities for drug repurposing: Confirmatory screen for BT-37 cells (AID 1347117); note: potency is the fitted concentration of half-maximal effect; nearly all actives have a fitted effect of over 55% in size
Outline: as §2

[19] = qHTS of pediatric cancer cell lines to identify multiple opportunities for drug repurposing: Confirmatory screen for TC32 cells (AID 1347118)
Outline: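 Luminescent CellTiter-Glo read-out of metabolically active TC32 cells after 48 h compound exposure. Primary: MIPE 11-point, 0.78 nM–46 µM; NPC 8-point, 0.59 nM–46 µM. Confirmatory: 11-point dilutions.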

[20] = qHTS of pediatric cancer cell lines to identify multiple opportunities for drug repurposing: Confirmatory screen for NB-EBc1 cells (AID 1347115);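 note: cells exposed to compound for 48 h before the viability read; nearly all actives have a fitted effect of over 45% in size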; note: potency is the fitted concentration of half-maximal effect
Outline: as §2

Measured: Potency

O=C(O)C(=O)c1cn(Cc2ccccc2)c2ccc(-c3ccc(OC(F)(F)F)cc3)cc12
active: [1] 23500 nM
inactive: [2] | [3] | [4] | [5] | [6] | [7]

COc1ccc(C(=O)c2c(C)n(CCN3CCOCC3)c3ccccc23)cc1
inactive: [1] | [2] | [3] | [4] | [8] | [5] | [6] | [7] | [9]

OCCOc1ccccc1
inactive: [1] | [2] | [3] | [4] | [10] | [8] | [5] | [6] | [7] | [9]

CNCC(O)c1ccc(O)cc1 (configuration not stated)
inactive: [1] | [2] | [3] | [4] | [10] | [8] | [5] | [6] | [7] | [9]

FC(F)(F)c1cccc(C2=CCN(CCc3ccc4ccccc4c3)CC2)c1
inactive: [1] | [2] | [3] | [4] | [8] | [5] | [6] | [7] | [9]

C[C@H]1O[C@@H](O[C@H]2[C@@H](O)C[C@H](O[C@H]3[C@@H](O)C[C@H](O[C@H]4CC[C@@]5(C)[C@H](CC[C@@H]6[C@@H]5CC[C@]5(C)[C@@H](C7=CC(=O)OC7)CC[C@]65O)C4)O[C@@H]3C)O[C@@H]2C)C[C@H](O)[C@@H]1O
active: [1] 29.9 nM | [2] 47.3 nM | [3] 21.9 nM | [10] 11 nM | [8] 7.5 nM | [5] 5.3 nM | [6] 841 nM | [11] 329 nM | [12] 465 nM | [13] 131 nM | [14] 185 nM | [15] 233 nM | [16] 65.7 nM | [17] 233 nM | [18] 58.5 nM | [19] 82.7 nM
inactive: [7]

Clc1cccc(N2CCNCC2)c1
inactive: [1] | [2] | [3] | [4] | [8] | [5] | [6] | [7] | [9]

CC(C)CC(N(C)C)C1(c2ccc(Cl)cc2)CCC1 (configuration not stated)
active: [19] 23300 nM
inactive: [1] | [2] | [3] | [4] | [10] | [8] | [5] | [6] | [7] | [9] | [16] | [20]

Fc1ccc(C(OCCN2CCN(CCCc3ccccc3)CC2)c2ccc(F)cc2)cc1
active: [1] 13200 nM | [2] 16.6 µM and 8.41 µM | [3] 21.7 µM and 24.6 µM | [10] 10.9 µM and 15.5 µM | [8] 26.4 µM and 23.7 µM | [5] 21100 nM | [9] 20900 nM
inactive: [6]

COC1(CS(=O)c2ccccc2)CCN(CCc2c[nH]c3ccc(F)cc23)CC1 (configuration not stated)
inactive: [1] | [2] | [3] | [4] | [8] | [5] | [6] | [7]

C[C@]12CCC(=O)C(O)=C1CC[C@@H]1[C@@H]2CC[C@]2(C)C(=O)CC[C@@H]12
inactive: [1] | [2] | [3] | [4] | [10] | [8] | [5] | [6] | [7] | [9]

O=c1oc2ccccc2c(O)c1C(CC(O)c1ccc(-c2ccc(Br)cc2)cc1)c1ccccc1 (configuration not stated)
inactive: [1] | [2] | [3] | [4] | [10] | [8] | [5] | [6] | [7] | [9]

NCCc1cc(O)c(O)cc1O
inactive: [1] | [2] | [3] | [4] | [8] | [5] | [6] | [7] | [9]

CN1C(=S)CN=C(c2ccccc2)c2cc(Cl)ccc21
inactive: [1] | [2] | [3] | [4] | [10] | [8] | [6] | [7] | [9]

NN=C(N)N
inactive: [1] | [2] | [3] | [4] | [10] | [8] | [5] | [6] | [7] | [9]

C[C@@H]1[C@@H](CC(C[C@H]2O[C@@H]3O[C@]4(C)CC[C@@H]5[C@H](C)CC[C@@H]([C@H]2C)[C@@]35OO4)C[S+](=O)([O-])c2ccc(COC(=O)N(C)C)cc2)O[C@@H]2O[C@]3(C)CC[C@H]4[C@H](C)CC[C@@H]1[C@@]24OO3 (some centres not stated)
inactive: [6] | [7]
active: [1] 1050 nM | [2] 662 nM | [3] 344 nM | [4] 1660 nM | [10] 306 nM | [11] 414 nM | [13] 293 nM | [14] 657 nM | [15] 1040 nM | [16] 1040 nM | [20] 928 nM | [17] 1650 nM | [18] 233 nM | [19] 585 nM

CC(C)=CC1C(C(=O)OCc2cccc(Oc3ccccc3)c2)C1(C)C (configuration not stated)
inactive: [1] | [2] | [3] | [4] | [8] | [5] | [6] | [7] | [9]

O=C(NC(O)C(Cl)(Cl)Cl)NC(O)C(Cl)(Cl)Cl (configuration not stated)
inactive: [1] | [2] | [3] | [4] | [10] | [8] | [5] | [6] | [7] | [9]

Cc1cc(SCc2sc(-c3ccc(C(F)(F)F)c(F)c3)nc2C)ccc1OCC(=O)O
inactive: [1] | [2] | [3] | [4] | [8] | [5] | [6] | [7] | [9]
